Experimental data as given in paper PMC7819943, “Rice protein-binding microarrays: a tool to detect cis-acting elements near promoter regions in rice”.
Whole data set: some 68,000 sequences, median “fluorescence intensity (a.u.)” near 9,100, cut for the highest 2% near 16,000. This is one part of a sample in which the highest values are shown more often than they occur.

molecular target: OsWRKY34 (Oryza sativa, UniProt Q0JBA9 1-250); experiment: protein-binding microarray (RPBM); PBS, 2% BSA, 51.3 ng/ul salmon testes DNA, 50 uM zinc acetate, 200 nM TF, 25 C, 1 h; high values mean tight binding; conditions: protein: recombinant; tags: N-terminal polyhistidine and DsRed monomer fusion (pET32a); label: CyDye5-dUTP incorporated in the synthesized complementary strand; 3' TTTTT single-stranded linker to array surface; dsDNA, one strand shown
In short: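 Binding signal is reported as fluorescence intensity per feature (arbitrary units) from an Axon 4000B scanner. Incubation used 200 nM of each Ni–NTA-purified, N-terminally polyhistidine- and DsRed-fused transcription factor from E. coli BL21-CodonPlus on a double-stranded custom Agilent array for 1 h at 25 °C, with 50 µM zinc acetate in the buffer, followed by washing.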

Chain of OsWRKY34 (Q0JBA9 entry or part of it): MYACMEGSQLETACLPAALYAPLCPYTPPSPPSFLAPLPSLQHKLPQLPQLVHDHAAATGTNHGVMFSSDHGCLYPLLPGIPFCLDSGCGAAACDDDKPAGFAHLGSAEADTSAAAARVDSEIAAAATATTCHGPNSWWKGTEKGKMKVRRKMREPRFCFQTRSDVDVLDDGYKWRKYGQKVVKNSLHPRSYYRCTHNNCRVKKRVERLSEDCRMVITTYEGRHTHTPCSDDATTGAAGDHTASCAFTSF

Sequence | binding signal
CAGCAGTGTGTGTAAGAGGAGAGAGAAGCAGTGCCCTTTACGGAGTCACCTAGTGCAG | 8530 fluorescence intensity (a.u.)
TCCCCACCTGTCAGTACTTATGTTTTGACTTTTTGACCCACGGAGTCACCTAGTGCAG | 14300 fluorescence intensity (a.u.)
AGAGGGATGGGTGTGGGCAGCGGTGGGCGGTAAGGCACCACGGAGTCACCTAGTGCAG | 9360 fluorescence intensity (a.u.)
CTAGGACATCATTTTGTTTGTCGTGTGTGCGCAACTGTTTCGGAGTCACCTAGTGCAG | 8160 fluorescence intensity (a.u.)
TACCCCTCCGTTTCATATGATAAGTTGTTTGACTTTTTTTCGGAGTCACCTAGTGCAG | 14300 fluorescence intensity (a.u.)
GAATCATGAGTTGGTTGGGTTGGCATTAAACTGTTTTGAGCGGAGTCACCTAGTGCAG | 12100 fluorescence intensity (a.u.)
AAGTAAGATGCCACACACCATAGTCTGCTTCACTGTCAACCGGAGTCACCTAGTGCAG | 9080 fluorescence intensity (a.u.)
CGTTTTTGTGTCTTTCATTTGAGGAGGAACTGCGATTCTTCGGAGTCACCTAGTGCAG | 9400 fluorescence intensity (a.u.)
TTTTTTCTGTTTTTTTCTTTCCGTATCTTTTTCAGTTTTTCGGAGTCACCTAGTGCAG | 14200 fluorescence intensity (a.u.)
TTTTGACGACCCTAGCAATATTGCTATACACTCTTCATTCCGGAGTCACCTAGTGCAG | 10700 fluorescence intensity (a.u.)
GGTATAGTTTTATACTGTTTATATCCAACGTTTGACCGTTCGGAGTCACCTAGTGCAG | 10200 fluorescence intensity (a.u.)
AGCACATATTTGACCGTTCGTCTTATTCAAAAACTTTTATCGGAGTCACCTAGTGCAG | 8540 fluorescence intensity (a.u.)
TGCGTTTCCCGTCAGCCCTGTCACGCCGCCGCCGGTCGCCCGGAGTCACCTAGTGCAG | 12000 fluorescence intensity (a.u.)
ACTCTCTCTCTCTCTCTGCTTCTTCTTGTGTTGTGCTTGTCGGAGTCACCTAGTGCAG | 9800 fluorescence intensity (a.u.)
CTGCCGGCTGCTCAATTTATTCCCTTGCTGTTTCATTTCGCGGAGTCACCTAGTGCAG | 45500 fluorescence intensity (a.u.)
TCCATCGCGCGTCGTCTCCACCTTTGTTGCTTGTGCCACCCGGAGTCACCTAGTGCAG | 10200 fluorescence intensity (a.u.)
TGCTAAAAAGTCAACGGTGTCAAACATTTCGAAACGGAGGCGGAGTCACCTAGTGCAG | 10900 fluorescence intensity (a.u.)
TTTTGTCATTGTCAAATTTTGATAAGTTTGTCAAAATTTTCGGAGTCACCTAGTGCAG | 9080 fluorescence intensity (a.u.)
GTTTGTGGTTCAGTTTTTGTCCCCATGGGTCTCTTAGCGGCGGAGTCACCTAGTGCAG | 9120 fluorescence intensity (a.u.)
TGGGGATGGAGCTTGCCTGGGTGGTGGTGAGGGCGCAGTTCGGAGTCACCTAGTGCAG | 8680 fluorescence intensity (a.u.)
CTCACCATTTCATTTTATTTTTCATTTTTCACCACAAATTCGGAGTCACCTAGTGCAG | 9050 fluorescence intensity (a.u.)
GTAGGGGTGGTGGATTTTTTTTTATTTGCTGAGATGATTTCGGAGTCACCTAGTGCAG | 20600 fluorescence intensity (a.u.)
AGAGGTGGAGGAGAGGAGGGGAGGGGAGGGGAGGTGAGGGCGGAGTCACCTAGTGCAG | 18700 fluorescence intensity (a.u.)
GCAGTTTAACTTTGACCAAAGTCAAAATATTTTATAATTTCGGAGTCACCTAGTGCAG | 8930 fluorescence intensity (a.u.)

Sequence | binding signal
ATTTTCCTTGATTTTTTTTGTGTGTTTGGGAATTGGGATACGGAGTCACCTAGTGCAG | 12600 fluorescence intensity (a.u.)
GCACACGCTTCATGTTGACATTTTATCGAATCGTGTTCTGCGGAGTCACCTAGTGCAG | 8350 fluorescence intensity (a.u.)
TGTTCTTGCTACGCTGGGAGGGGAGGGGTGGCGCCGCGGCCGGAGTCACCTAGTGCAG | 21700 fluorescence intensity (a.u.)
CATGTCTATCTTTCTACTATTTATTTTTTTTTGGCAGAGACGGAGTCACCTAGTGCAG | 12700 fluorescence intensity (a.u.)
CGGCGCGCCGTGATTGTGCCTGATTGGGGTGGGGTTGGGGCGGAGTCACCTAGTGCAG | 25300 fluorescence intensity (a.u.)
CCACCTGCCAGCCTGTACCCACCCCTCCCTACTGTTATACCGGAGTCACCTAGTGCAG | 8640 fluorescence intensity (a.u.)
CACCGCCGCAGCCCAAGCCCACCACCACCACCGCCGCCGCCGGAGTCACCTAGTGCAG | 9060 fluorescence intensity (a.u.)
TGGTGGTTTTCGTCGTCGTCGTCGTCGTCGGCTTCATATACGGAGTCACCTAGTGCAG | 10100 fluorescence intensity (a.u.)
CCGCCGAGTCACTGCTCTCGTTCTTATCCACACTGCCCGACGGAGTCACCTAGTGCAG | 9120 fluorescence intensity (a.u.)
GACCTTATTTGCATTGATTGACCTTATTTGCATTGATTTTCGGAGTCACCTAGTGCAG | 19700 fluorescence intensity (a.u.)
CCTGTTTTTTGTTTTTGGTGGTGGTTCCGTCTCGGTTAATCGGAGTCACCTAGTGCAG | 9840 fluorescence intensity (a.u.)
TGCCTAACAATTCTTTTTATTCGCGACGTCAATATACTACCGGAGTCACCTAGTGCAG | 9730 fluorescence intensity (a.u.)
ATTTTGATTTTTGCAATCACCACCCCGCGCGGCGCAAACACGGAGTCACCTAGTGCAG | 8880 fluorescence intensity (a.u.)
CGTCTTAGTTACCCTTCTACTCCTATCGCTCGATCGCCTCCGGAGTCACCTAGTGCAG | 8380 fluorescence intensity (a.u.)
CCGGAGAGGCGGTGGTGTTTGGATCGGGAGGGGAGAGATGCGGAGTCACCTAGTGCAG | 11500 fluorescence intensity (a.u.)
CTACTATACGTCGATGGGGAGGGAGGGAGGGTGGCTGTAGCGGAGTCACCTAGTGCAG | 26400 fluorescence intensity (a.u.)
CACCAACGCGTCCCCACCGTGTCGCCTCCTGATTGGTTGTCGGAGTCACCTAGTGCAG | 12100 fluorescence intensity (a.u.)
ATTCAACACTTTTAAAATATTTTGATTGCGGTTTCTTTTACGGAGTCACCTAGTGCAG | 9530 fluorescence intensity (a.u.)
CTCACCGCGCCGCTCACCTCCTCAAGACCACCACCCACCACGGAGTCACCTAGTGCAG | 9730 fluorescence intensity (a.u.)
CAGAGCTCTTCCTGCTGTACCTACCAAGCTCTTACTTTGACGGAGTCACCTAGTGCAG | 8060 fluorescence intensity (a.u.)
GAGGGGTTTCATTGTTATTTTTGGGTAATCCAAATTTACACGGAGTCACCTAGTGCAG | 16300 fluorescence intensity (a.u.)
GAAAATATCTGAAAGATACCGTTTGTCGTACTCCTTTTCTCGGAGTCACCTAGTGCAG | 9000 fluorescence intensity (a.u.)
GGCGGGAGGCGCGGGCGGCGAGGTGCTCCTCTTCTCTCTCCGGAGTCACCTAGTGCAG | 9060 fluorescence intensity (a.u.)
